# Source: PubChem
# EP2 modulator: modulates human prostaglandin E2 receptor EP2 signaling; P43116; EP2-expressing cells, cAMP HTRF FRET, PGE2 co-stimulation; induction, % at 25 µM; actives 0.83% (n = 260,000); AID 940;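 active = compounds whose cAMP rise, as percent of the full-agonist control response, exceeds 60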;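 also: rat C6 glioma line stably carrying human EP2 under a CMV promoter; the protocol text gives 20 µM as final concentration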
# Wee1 stabilizer: inhibitors of human Wee1 degradation. reporter increase, % at 5 µM. HeLa Luc-Wee1K328M stability, luciferase luminescence; 100% = proteasome inhibitor MG132 effect. actives 1.2% (n = 220,000);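 active = activation above the mean of all tested compounds plus 3 SD, set per screening run, cut at about 8.8% in these data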;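 also: cells exposed to compound for 20 h before luminescence read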
# Target sequence (P30291 whole entry K328M): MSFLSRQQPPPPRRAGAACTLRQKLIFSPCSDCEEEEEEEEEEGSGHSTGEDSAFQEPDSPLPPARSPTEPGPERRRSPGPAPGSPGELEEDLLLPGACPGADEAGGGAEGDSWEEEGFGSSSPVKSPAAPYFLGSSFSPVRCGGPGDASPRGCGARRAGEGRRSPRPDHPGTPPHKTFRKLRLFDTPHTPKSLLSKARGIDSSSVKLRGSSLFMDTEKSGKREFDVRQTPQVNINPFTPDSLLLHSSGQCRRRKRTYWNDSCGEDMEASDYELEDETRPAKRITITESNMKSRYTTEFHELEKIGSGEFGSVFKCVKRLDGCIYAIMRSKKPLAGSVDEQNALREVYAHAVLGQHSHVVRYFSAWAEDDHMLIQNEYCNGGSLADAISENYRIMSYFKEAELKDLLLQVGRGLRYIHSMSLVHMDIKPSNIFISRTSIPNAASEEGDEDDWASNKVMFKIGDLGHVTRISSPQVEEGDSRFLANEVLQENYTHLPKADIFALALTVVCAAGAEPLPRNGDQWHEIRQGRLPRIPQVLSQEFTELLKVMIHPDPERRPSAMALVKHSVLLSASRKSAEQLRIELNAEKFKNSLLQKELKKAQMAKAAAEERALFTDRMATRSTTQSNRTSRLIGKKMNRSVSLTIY
# HSV replic up: HSV replication enhancement. HSV replication augmentation in cells, fold increase. maximum fold increase. actives 0.005% (n = 220,000). AID 1956; in the data active = maximum fold increase above about 1.5; tested in PC3 cells
# p47phox inh: blocks human p47phox regulatory protein of NADPH oxidases; P14598; p47phox/p22phox peptide binding, fluorescence polarization, 2 h; inhibition, % at 24.7 µM; actives 0.53% (n = 220,000); AID 1274;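 active = inhibition above about 30%, limit read from the data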
# Furin inhibitor: human furin inhibition. P09958. purified furin, fluorogenic substrate cleavage. inhibition, % at 20 µM or 30 µM. actives 0.061% (n = 220,000). AID 463115; in the data active = inhibition above about 25%
# EP2 antag: EP2 receptor (human) inhibition | actives 0.52% (n = 260,000) | inhibition, % at 25 µM | C6 glioma cells expressing human EP2, cAMP TR-FRET; cells stimulated with saturating PGE2 | AID 1422 | P43116;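 active = percent inhibition above 40 after rounding to a whole number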;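 also: rat C6 glioma host cells with rolipram phosphodiesterase inhibitor present; the protocol text gives 20 µM as final concentration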
# A number is an active result; n = inactive; x = no result shown; ! = a repeat was not active. The list is not random: actives were taken first. Their share in the collection is about 2.8%.
SMILES,EP2 modulator,Wee1 stabilizer,HSV replic up,p47phox inh,Furin inhibitor,EP2 antag
Cc1ccc(Oc2nc(-c3ccccc3)ncc2S(=O)(=O)c2ccc(C)cc2)cc1,n,n,n,n,n,n
CCC(C)(C)NC(=O)CN(C(=O)CCC(=O)Nc1nccs1)c1ccc(OC)cc1,n,x,x,x,x,n
Cc1ccc(-c2nc(C#N)c(N3CCCCC3)o2)cc1,n,9.7,n,n,n,n
CN1CCN(CCCNC(=O)c2ccc(/C=C3\Sc4ccccc4N(Cc4ccccc4F)C3=O)cc2)CC1,n,n,n,86,n,88
C=CCn1c(SCc2ccccc2C#N)nnc1-c1cc(Br)ccc1O,n,10.1,n,n,n,n
CCOC(=O)n1c(=O)n(Cc2cccc(C)c2)c2ccccc21,64,n,n,n,n,n
COc1ccc(-c2cn3cc(C)ccc3n2)cc1OC,n,10,n,n,n,n
C=CCn1c(SCC(N)=O)nnc1-c1cccc(Br)c1,n,n,n,n,n,n
CC(C)[C@H](NC(=O)C1(c2ccccc2)CCN(C(=O)OC(C)(C)C)CC1)C(=O)O,n,n,n,58,n,n
COc1cc(O)c2c(O)c3c(c4c2c1[C@]1(C4)C(C)=CCCC1(C)C)[C@H](O)[C@@]1(O)CC(=O)C(C(N)=O)=C(O)[C@]1(O)C3=O,n,x,x,x,x,50.9
O=C(Nc1ccc(N2CCOCC2)cc1)c1cc(Cl)ccc1Cl,n,x,x,x,x,n
CC(C)(C)n1nnnc1CN1CCC(NC(=O)Nc2ccc(F)cc2)CC1,n,x,x,x,x,n
O=C1C=CC(=O)C(C2=C3C(=O)N(CCc4ccccc4)CC(=O)N3CCC2)=C1,n,n,n,n,n,90
CC(C(=O)N1CCC(Cc2ccccc2)CC1)n1nc(-c2cccs2)cc(N)c1=O (centres undefined),n,x,x,x,x,n
CCCCC[C@H](O)/C=C/[C@H]1C=CC(=O)[C@@H]1C/C=C\CCCC(=O)O,103.5,n,n,n,n,n
COc1ccccc1NC(=O)N1CCC2(CC1)OCCO2,n,x,x,x,x,n
COC(=O)[C@H]1[C@@H]2C[C@H]3c4[nH]c5ccccc5c4CCN3C[C@H]2CC[C@@H]1OS(=O)(=O)O,n,x,x,x,x,48.2
COC(=O)COc1ccc(S(=O)(=O)Nc2ccccc2SC)cc1,n,n,n,91,n,n
NC(=O)CC(NC(=O)c1ccc(Br)cc1)c1ccc(NCc2ccc(F)c(F)c2)c([N+](=O)[O-])c1 (centres undefined),n,x,n,n,n,43
COc1ccc(-c2ccc(SCC(=O)N(C(C)C)C(C)C)nn2)cc1OC,n,x,x,x,x,n
C[C@@]1(CO)[C@H](O)CC[C@]2(C)[C@@H]1CC[C@H]1C[C@H]3C[C@]12CC[C@@]3(O)COC(=O)CN,n,x,x,x,x,51.7
O=C(c1ccc(Cl)cc1[N+](=O)[O-])N(Cc1ccccc1)Cc1ccccc1,n,n,n,n,n,n
COc1cccc(NC(=O)N2CCN(c3ccccc3OC)CC2)c1,n,x,x,x,x,n
COc1cc(-c2nc3sc4c(c3c(=O)[nH]2)CCC(C)C4)ccc1O (centres undefined),n,x,x,x,x,n
O=C(CSc1nnc(NC(=O)Cc2ccccc2)s1)NCc1ccco1,n,n,n,n,n,n
SMILES,EP2 modulator,Wee1 stabilizer,HSV replic up,p47phox inh,Furin inhibitor,EP2 antag
Cc1cc2ccc(C)c(C)c2nc1SCC(=O)c1cccs1,n,n,n,n,n,n
O=C1NC2(CCN(C(=O)COCc3nc4ccccc4[nH]3)CC2)Oc2ccccc21,n,x,x,x,x,n
Cc1nn(Cc2ccccc2)c(C)c1NC(=O)CSc1nc2c(c(C(F)(F)F)n1)CCc1ccccc1-2,n,n,n,42,n,n
O[N+]1=CC=CCC1=S.On1ccccc1=S.[Zn],n,x,x,x,x,118
CN(C)c1ccc(/C=C/c2ccc3c4ccccc4ccc3[n+]2-c2ccccc2)cc1,n,n,x,n,n,n
CCc1cc(=O)[nH]c(NC2CCN(C(=O)c3ccc(N(C)C)cc3)CC2)n1,n,x,x,x,x,n
CCN(CC(=O)NC1CCS(=O)(=O)C1)S(=O)(=O)c1cccc(C(C)=O)c1 (centres undefined),n,n,n,43,n,n
O=C(NCc1nc(-c2ccc(C(F)(F)F)cc2)no1)c1cccs1,n,9.6,n,n,n,n
CC1CCN(CC(=O)Nc2ccccc2-c2ccccc2)CC1,65!,n,n,n,n,n
Cc1ccc(OCc2nc(-c3ccccn3)n[nH]2)cc1,n,9.1,n,n,n,n
C[C@H](Oc1ccc(Oc2cnc3ccc(Cl)cc3n2)cc1)C(=O)O,n,x,x,x,x,46.3
CC(=O)C(=Cc1ccc(C(=O)O)cc1)C(C)=O,n,n,n,n,n,n
O=C(NCC1CC1)c1ccc(Oc2cc(Cl)cc(Cl)c2)o1,n,n,n,n,n,n
COc1ccc(N2C(=O)C(Cl)=C(Oc3cccc(OC)c3)C2=O)cc1,n,n,n,n,n,100
